Measurements taken from PubChem BioAssay AID646 (Vanderbilt High Throughput Screening Facility, 2007).
In all, about 1,900 compounds went through this assay and about 15 (0.8%) were called active. No stated cut-off is given here; in the data, active means luminescence above about 3900; inactive means the rest. A selection follows.

biological target: D(1A) dopamine receptor (Homo sapiens) (UniProt P21728); experiment: intrinsic activation of D1 CRE reporter – cell-based, HEK293 D1, CRE-luciferase, secondary assay 1, mechanism study for D1 allosteric modulator project, confirmation (AID 646); conditions: no dopamine, at 10 µM, stronger effect = higher value
Sequence (P21728 whole entry, looked up): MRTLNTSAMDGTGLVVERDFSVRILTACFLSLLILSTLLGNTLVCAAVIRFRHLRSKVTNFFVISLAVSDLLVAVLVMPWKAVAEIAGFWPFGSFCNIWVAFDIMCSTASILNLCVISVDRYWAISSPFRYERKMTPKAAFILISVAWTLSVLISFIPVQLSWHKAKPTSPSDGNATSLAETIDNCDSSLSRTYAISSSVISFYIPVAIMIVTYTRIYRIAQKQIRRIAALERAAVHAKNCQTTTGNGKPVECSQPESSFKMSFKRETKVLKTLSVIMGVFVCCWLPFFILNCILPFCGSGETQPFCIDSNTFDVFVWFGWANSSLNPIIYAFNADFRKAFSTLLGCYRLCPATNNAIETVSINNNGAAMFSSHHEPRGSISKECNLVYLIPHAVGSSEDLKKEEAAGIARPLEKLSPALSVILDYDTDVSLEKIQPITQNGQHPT

luminescence, inactive:
CCOc1cc(-c2noc(CCC(=O)N3CCOCC3)n2)ccc1OC 1180
COC(=O)[C@H](C(C)C)n1c(C)c(C(C)=O)c(C(C)=O)c1C 1540
N#Cc1nc(Cc2ccccc2)oc1NCCc1ccccc1 1730
Cc1cc(C)c2c(n1)nn1c(-n3ccnc3)cc(C)nc21 1660
CC1CCN(c2oc(-c3ccccc3F)nc2C#N)CC1 1620
Cc1ccc(C2CC(c3cccc(Br)c3)n3nc(N)nc3N2)cc1 (stereo unspecified) 1420
COc1cc(NC(=O)N2CCOCC2)cc(OC)c1 1580
COc1ccc(NC(=O)C2CCCN(S(=O)(=O)c3cccc4cccnc34)C2)cc1OC (stereo unspecified) 1590
CCCc1nc(-c2ccccc2O)n(-c2ccccc2)n1 1710
COc1ccc(-c2nn3c(-c4ccccc4)nnc3s2)cc1OC 1800
O=C(NCc1ccco1)c1cnn2c(C(F)(F)F)cc(-c3ccco3)nc12 1560
Cc1nn(-c2ccccc2)c2c1C(=O)NC(=O)C(C)(C)C2 1740
COc1ccc(-c2nnc(SCC(=O)NC3CCCCC3)o2)cc1OC 1800
c1coc(-c2nc3nc4ccccc4n3nc2-c2ccco2)c1 1610
CC1(C)Cc2ccccc2-c2nc(CN3CCOCC3)[nH]c(=O)c21 1890
CCCCSc1nc2c(c(=O)n1CC)SC(C)C2 (stereo unspecified) 1490
CCOC(=O)c1c(NC(=O)CSc2nnc(Cc3csc(N)n3)n2C)sc(C)c1C 1680
C#CCNc1nc(C(C)C)nc2c1nnn2Cc1ccccc1F 1600
C/C(=C\C(=O)c1ccccc1)Nc1cccc(O)c1 1340
O=S(=O)(c1cccs1)N1CCc2ccccc2C1 1530
COc1ccc(CCNC(=O)CCn2c(=O)oc3ccccc32)cc1OC 1540
COc1ccc(CCN(C)C(=O)C2CCCN(Cc3ccc(OC)c(OC)c3)C2)cc1OC (stereo unspecified) 1520
O=C(C1CCC1)N1CCc2cc(S(=O)(=O)NCc3cccnc3)ccc21 1680
CCOC(=O)c1c(NC(=O)CSc2nnc(CN3CCOCC3)n2C)sc2c1CCCC2 1870
CCSc1ncnc2c(C#N)c3n(c12)CCCCC3 1840
N#Cc1nc(N)nc(N(c2ccccc2)c2ccccc2)n1 1620
COc1ncnc2c1N=C1CC(C)(C)CC(N)=C1S2 1620
N#CCCN1CCN(S(=O)(=O)c2ccc(S(=O)(=O)NC3CCCCC3)cc2)CC1 1130
c1ccc(COc2nsnc2N2CCOCC2)cc1 1550
CCc1cc(=O)oc2cc(OCC(=O)N3CCCc4ccccc43)ccc12 1680
Cn1c(/C(C#N)=C2/CCCCCN2)nc2ccccc21 1800
COc1ccc(Nc2oc(-c3ccccc3Cl)nc2C#N)cc1 1750
CCOc1cc(C(=O)N2CCc3cc(OC)c(OC)cc3C2)ccc1OC(F)F 2710
CCOc1ccc(Nc2oc(Cc3ccccc3)nc2C#N)cc1 1910
CCOc1ccccc1C1CC(c2ccccc2)Nc2nc(N)nn21 (stereo unspecified) 1700
Cc1cc(C(F)(F)F)nn1-c1nc(-c2ccco2)cc(C(F)(F)F)n1 1710
c1ccc(-c2nnc3n2NC(c2ccc4c(c2)OCO4)S3)cc1 (stereo unspecified) 1610
CCOC(=O)c1cc2n(c1C)-c1ccccc1C2=O 1720
CCSc1nc(C)nc2c1oc1ccccc12 1590
CCCc1nc(N)nc2c1C(=O)CC(C)(C)C2 1560
CCOc1ccc(Cn2c(SCCCCC#N)nc3c2c(=O)n(C)c(=O)n3C)cc1OCC 1460
CC1CCN(c2nc3c(c(=O)[nH]c(=O)n3C)n2CCCc2ccccc2)CC1 1410
Cc1ccc(-c2nn(-c3ccccc3)cc2CN(Cc2ccccc2)C(=O)CCC(=O)O)o1 1420
CC(C)n1c(C(O)c2ccccc2)nc2ccccc21 (stereo unspecified) 1600
CCCn1c(=O)c2[nH]c(C3CCCC3)nc2n(CCC)c1=O 1560
Nc1ccc(S(=O)(=O)NC(=O)c2ccccc2)cc1 1560
O=c1cc(-c2ccccc2)nc(N2CCCCC2)[nH]1 1600
COC(=O)c1ccccc1NC(=O)C1CCN(S(=O)(=O)c2cc(OC)ccc2OC)CC1 1480
Cn1c(=O)c2cn(-c3cccc4ccccc34)cc2n(C)c1=O 1650
COc1ccc(-n2c(Cc3cccn3C)nnc2SCC(=O)Nc2cc(C)cc(C)c2)cc1 1500
COc1ccc(CCNC(=O)c2cc3sccc3n2C)cc1OC 1640
COc1ccc(-c2nnn(Cc3nc(N)nc(N4CCCCC4)n3)n2)cc1 1520
CN1CCN(CC(O)COCc2ccc3c(c2)OCO3)CC1 (stereo unspecified) 1670
COc1ncnc2sc3c(c12)CCCC3 1600
CC(C)C1C2=C(CC(C)(C)CC2=O)ON1c1ccccc1 (stereo unspecified) 1810
COC(=O)C(C)C1Sc2ccccc2NC1=O (stereo unspecified) 1730
N#Cc1c(N)sc2c1CCN(C(=O)OCc1ccccc1)C2 1760
CC(=O)OC(C)C[N+](C)(C)C (stereo unspecified) 1390
O=C(CSc1nnc2scc(-c3ccc(F)cc3)n12)NCc1ccco1 1730
COc1ccc(CCNc2ncnc3nc[nH]c23)cc1OC 1540
CCOc1ccc2[nH]c(=O)c(C(c3nnnn3CCOC)N3CCOCC3)cc2c1 (stereo unspecified) 1550
N#CCSc1nc2ccccc2c(=O)n1-c1ccccc1 1780
COC(=O)C1=C(C)NC2=C(C(=O)c3ccccc32)C1c1ccc(-c2ccc(C(=O)O)cc2)o1 (stereo unspecified) 1810
CCn1cc(C(=O)NCC2COc3ccccc3O2)c2cc(OC)c(OC)cc2c1=O (stereo unspecified) 1710
C/C(Cl)=C\Cn1c(Nc2cccc(C)c2)nc2c1c(=O)n(C)c(=O)n2C 1690
CN(C)c1nc(N)nc(CSc2nnnn2-c2cccc3ccccc23)n1 792
CCn1nc(C(=O)OCC(=O)N2c3ccccc3CC2C)c2ccccc2c1=O (stereo unspecified) 1520
CCC(=O)NC(=Nc1nc2ccccc2s1)NC(=O)CC 1420
CCOC(=O)c1cc(C)sc1NC(=O)C1CCC1 2190
COc1nc(NCc2ccc(Cl)cc2)nc(OC)n1 1580
COc1ccc(-c2nnco2)cc1OC 1540
CCOc1ccc2c(c1)cc(CN(C(=O)CC)C1CCCCC1)c1nnnn12 1650
CCn1c(=N)c(S(=O)(=O)c2ccc(F)cc2)cc2c(=O)n3ccccc3nc21 1820
Cn1c(=O)c2[nH]c(NCC3CCCO3)nc2n(-c2ccccc2)c1=O (stereo unspecified) 1520
O=C(NCc1ccccn1)c1ccc2nc(-c3ccco3)c(-c3ccco3)nc2c1 2040
CCn1ncc(C2=NOC(C(=O)Nc3ccccc3C(=O)OC)C2)c1C (stereo unspecified) 1280
COc1ccc(S(=O)(=O)N(C)CC(=O)Nc2ccc3c(c2)OCCO3)cc1OC 1540
CCOc1ccc(-c2nnn(CC(=O)N3CCN(c4ccc(OC)cc4)CC3)n2)cc1OCC 1540
CCCS(=O)(=O)N1CCC(C(=O)NCCc2ccc(OC)c(OC)c2)CC1 1810
Cc1ccc(C2CC(c3cccc(C)c3)n3nc(N)nc3N2)cc1 (stereo unspecified) 1850
CCCn1c(=NC(C)=O)c(C(=O)OCC)cc2c(=O)n3ccccc3nc21 1630
COc1ccc(S(=O)(=O)Nc2ccc(S(=O)(=O)N3CCCCC3)cc2)cc1OC 1540
CCOC(=O)/C=c1\s/c(=C\c2ccccc2OC)c(=O)n1CC(=O)N1CCOCC1 1600
FC(F)(F)c1cc(-c2ccco2)nc(N2CCOCC2)n1 1540
Cc1ccc(S(=O)(=O)c2c(N)n(C)c3nc4ccccc4nc23)cc1 1580
CC(=O)c1ccc(Oc2cc(C)nc(-n3nc(C)cc3C)n2)cc1 1560
CCCCc1c(O)nc2n(c1=O)CCS2 1610
CCNc1nc(NCC)nc(N(C)n2cnnc2)n1 1760
CCCSc1nc2c(c(=O)[nH]c(=O)n2C)n1CCc1ccccc1 1480
CCOc1cccc(-n2nnnc2-c2ccc(OC)cc2)c1 1540
COc1ccc(Nc2cc(C)nc(-n3nc(C)cc3C)n2)cc1 1750
